The campaign covered roughly 360,000 compounds. About 4,600 (1.3%) were called active.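 The calls were made as follows: active = percent inhibition above its own plate's cutoff, namely the mean of that plate's compound wells plus 3 SD; inactive = the rest.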 Shown is part of a subset that was picked to be rich in actives.
Biological target: Muscarinic acetylcholine receptor M1 (Homo sapiens) (UniProt P11229)
Assay: CHRM1 blockers of acetylcholine calcium response – CHO-K1 cells, Fluo-8 calcium fluorescence, 1536-well, primary screen (AID 588852);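 also: peak over basal fluorescence ratio during 140 s after agonist addition; 0% = ACh EC80 plus DMSO and 100% = DMSO alone without agonist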
Conditions: CHO-K1 hM1, Fluo-8 calcium fluorescence, ACh EC80 antagonist; at 3 µM; stronger effect = higher value

Chain of Muscarinic acetylcholine receptor M1 (Homo sapiens) (P11229 whole entry, looked up): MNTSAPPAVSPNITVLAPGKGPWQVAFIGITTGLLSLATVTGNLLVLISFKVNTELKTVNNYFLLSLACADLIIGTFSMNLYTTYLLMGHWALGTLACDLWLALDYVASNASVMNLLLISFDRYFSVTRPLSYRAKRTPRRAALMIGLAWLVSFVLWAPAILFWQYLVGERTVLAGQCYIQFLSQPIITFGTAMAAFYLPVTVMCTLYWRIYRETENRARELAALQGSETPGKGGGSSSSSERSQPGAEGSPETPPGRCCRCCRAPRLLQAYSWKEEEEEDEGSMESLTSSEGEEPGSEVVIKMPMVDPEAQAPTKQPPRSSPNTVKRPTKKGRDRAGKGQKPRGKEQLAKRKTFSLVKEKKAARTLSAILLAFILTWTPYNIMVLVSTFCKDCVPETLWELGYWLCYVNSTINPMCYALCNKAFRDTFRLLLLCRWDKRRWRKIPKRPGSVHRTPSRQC

Row | SMILES | inhibition
1 | N#C[C@]1(S(=O)(=O)c2ccccc2)C[C@@H]2ON=C(c3cccc(Br)c3)[C@@H]2C1 | 33.5% (active)
2 | COc1ccc(C(c2nnnn2C2CCCCC2)N2CCN(c3ccccc3F)CC2)cc1 (stereo not drawn) | -2.28% (inactive)
3 | Cc1cc([N+](=O)[O-])nn1CC(=O)Nc1ccc(Cc2ccncc2)cc1 | 28.3% (active)
4 | CCSC(C)CC1C/C(=N/O)c2c(C)noc2C1 (stereo not drawn) | 46.6% (active)
5 | CC(=O)c1c(O)cc2n(c1=O)-c1ccc(Cl)cc1C2(C)C | -13.4% (inactive)
6 | CCc1ccccc1NC(=O)NCCN1CCCCC1 | -20.3% (inactive)
7 | Cc1cc2cc3c(cc2nc1SCC(=O)Nc1c(C)cccc1C)CCC3 | -12.5% (inactive)
8 | Cc1nnc(NC2=NCCCCC2)o1 | 4.98% (inactive)
9 | CCC1Sc2ccc(S(=O)(=O)CCC(=O)NCc3cccs3)cc2NC1=O (stereo not drawn) | -5.05% (inactive)
10 | CN(C)N(C)C(=O)C(O)(c1ccccc1)c1ccccc1 | 17.7% (inactive)
11 | O=C(NC1CCCCC1)c1ccc2c(=O)n(CC3CCCO3)c(=O)[nH]c2c1 (stereo not drawn) | -13.8% (inactive)
12 | C[C@@H]1CN([C@H](C)CO)C(=O)c2cc(-c3ccc(F)cc3)cnc2O[C@H]1CN(C)C(=O)c1ccc(F)cc1 | -3.76% (inactive)
13 | CCC(=O)Nc1cc(C(F)(F)F)ccc1N1CCCC1 | 3.67% (inactive)
14 | Cc1c(C(=O)OC(C)C)sc(NC(=O)c2cccnc2)c1C#N | -3.46% (inactive)
15 | CN(Cc1cnccn1)C(=O)c1cc(COc2cccc(C(F)(F)F)c2)on1 | -11.2% (inactive)
16 | CC1(Cc2ccccc2C#N)C(=O)Nc2ccc(-c3ccc4[nH]ccc4c3)cc21 (stereo not drawn) | 8.72% (inactive)
17 | C/C(=N\NC(=O)c1ccc2ccccc2c1)c1cccnc1 | -15.4% (inactive)
18 | COc1cccc(NC(=O)COc2cccnc2[N+](=O)[O-])c1 | -7.66% (inactive)
19 | O=C(NC1CCCCC1)C1CCC(CNS(=O)(=O)c2ccccc2)CC1 (stereo not drawn) | 2.63% (inactive)
20 | CCCC1=Nc2cc(C(=O)NCc3ccco3)ccc2Sc2ccccc21 | 13.6% (inactive)
21 | COC(=O)c1ccc(COC(=O)c2cnc(Cl)c(Cl)c2)cc1 | -11.6% (inactive)
22 | CCOC(=O)[C@H]1[C@H]2COc3ccc(C)cc3[C@@H]2N2C(=O)CN(Cc3ccc(F)cc3)C(=O)[C@@]12C | 35.9% (active)
23 | Cc1ccccc1N1CCN(CCCOc2ccc3c(C)cc(=O)oc3c2)CC1 | 39.5% (active)
24 | O=C(Nc1ccc(S(=O)(=O)Nc2nccs2)cc1)c1cc(-c2ccncc2)nc2ccccc12 | -10.5% (inactive)

Row | SMILES | inhibition
25 | Cc1ccc(C(=O)OCC(=O)N2CCCCCC2)cc1S(=O)(=O)N1CCOCC1 | -0.5% (inactive)
26 | CN(C)S(=O)(=O)N1CCC(Oc2cccc(C(=O)NCCCC3CCCC3)c2)CC1 | 26.7% (inactive)
27 | O=C(O)CC/C(=N\NC(=O)c1ccc(F)cc1)c1ccc(Br)cc1 | -10.2% (inactive)
28 | COCCn1c(=S)[nH]c2cc(C(=O)NCCc3ccc(OC)c(OC)c3)ccc2c1=O | -6.48% (inactive)
29 | CCOc1ccc(NC(=O)c2ccc(NC(=O)COC(=O)c3ccc(NC(=O)CC#N)cc3)cc2)cc1 | 7.32% (inactive)
30 | Cn1c(CCN2CCN(c3ccccn3)CC2)nc2cc(NS(=O)(=O)c3ccc(F)cc3)ccc21 | 69.9% (active)
31 | CCCCNC(=O)c1nc(C2CCN(S(=O)(=O)c3ccc(F)c(F)c3)CC2)oc1-c1cccc(C(F)(F)F)c1 | -12% (inactive)
32 | CCOC(=O)C1(CCOC)CCN(Cc2ccc(C(=O)OC)cc2)CC1 | -9.07% (inactive)
33 | COc1ccc(NC(=O)c2cccc(Cl)c2)c[n+]1[O-] | -8.94% (inactive)
34 | O=C(Nc1ccccc1Cl)/C(Cl)=C(\Cl)S(=O)c1ccccc1 (stereo not drawn) | -6.91% (inactive)
35 | COCCn1c(SCC(=O)Nc2cc(OC)ccc2OC)nc2c(c1=O)SC(C)C2 (stereo not drawn) | -11.7% (inactive)
36 | COc1ccccc1-c1cnn2c(N3CCOCC3)cc(C)nc12 | -0.68% (inactive)
37 | CCCCNc1c(-c2cccc(Sc3ccc(OC)cc3)c2)nc2ccccn12 | 36.9% (active)
38 | CCN(CC)CCn1c2c(c(SCC(=O)Nc3nc4ccccc4s3)nc1=O)CCCC2 | 42.1% (active)
39 | Cc1ccccc1CNC(=O)CCC(=O)N1Cc2ccccc2Oc2ncccc21 | -0.29% (inactive)
40 | O=C(CN1CCCCCC1)N1c2ccccc2Sc2ccc(C(F)(F)F)cc21 | 102% (active)
41 | CC(C)C(c1nnnn1C(C)(C)C)N1CCN(Cc2cccnc2)CC1 (stereo not drawn) | -13.5% (inactive)
42 | OCC1(CCc2ccccc2)CCN(Cc2ccc3nsnc3c2)CC1 | -4.82% (inactive)
43 | COc1ccc(NC(=O)c2cc(-c3cc(OC)c(OC)c(OC)c3)nc3ccccc23)c(OC)c1 | -10.6% (inactive)
44 | CN(C)CCOc1ccc(Cl)cc1C(C)(C)C | 66.2% (active)
45 | Cc1cc(C)cc(OCC(=O)Nc2ccc(N3CCOCC3)cc2N2CCOCC2)c1 | 0.26% (inactive)
46 | Cc1cccc(CSc2nc3c(c(=O)n2C)SCC3)c1 | 55.3% (active)
47 | O=C(NCc1ccccc1Cl)C1CCN(S(=O)(=O)N2CCOCC2)CC1 | 0.29% (inactive)
48 | Cc1ccc(C(C)C)cc1OCC(=O)Nc1ccccc1N1CCCC1 | -19.6% (inactive)

Row | SMILES | inhibition
49 | COc1ccc(CC2(CO)CCN(Cc3cnn(C)c3)CC2)cc1 | 1.8% (inactive)
50 | COc1ccccc1S(=O)(=O)NCc1ccc(C(=O)N(C)Cc2ccc(F)cc2)cc1 | -14.8% (inactive)
51 | Cc1nn(-c2ccccc2)c2sc(C(=O)N(Cc3ccco3)C(C)C(=O)NC(C)(C)C)cc12 (stereo not drawn) | -7.09% (inactive)
52 | COc1ccc(CN2CCCC(C(=O)c3ccc(Cl)cc3)C2)cc1Cn1cncn1 (stereo not drawn) | 75.4% (active)
53 | COc1ccc2cc(C(=O)NCC3CCCO3)[nH]c2c1 (stereo not drawn) | -11.4% (inactive)
54 | COc1cc(CCN=Cc2ccccc2O)c([N+](=O)[O-])cc1OC | 1.04% (inactive)
55 | COC(=O)c1ccc(NC(=O)CSc2nnc(CNc3ccc(OC)cc3)n2C)cc1 | 64.6% (active)
56 | CN1CCN(S(=O)(=O)c2cccc(C(=O)N3CCc4ccccc43)c2)CC1 | 6.81% (inactive)
57 | COc1ccccc1CNC(=O)CCCn1c(=O)c2ccccc2n(CC(=O)NC2CCCC2)c1=O | -13.2% (inactive)
58 | Cn1c(=O)n(C)c2cc(S(=O)(=O)Nc3ccc(F)cc3)ccc21 | 0.75% (inactive)
59 | Cc1cccc(NS(=O)(=O)c2ccc([N+](=O)[O-])cc2)n1 | -16.4% (inactive)
60 | CCNC(=O)COC(=O)/C=C/c1c(C)nn(Cc2cccc(OC)c2)c1Cl | -14.4% (inactive)
61 | COc1ccc(CN(C)C(=O)Cc2c[nH]c3ccccc23)c(OC)c1OC | -18.1% (inactive)
62 | Cc1ccc(NC(=O)CN2CCc3ccccc3C2)cc1C | -11% (inactive)
63 | CCc1nc2c(OCc3ccccc3)cccn2c1N(C)C(=O)c1ccco1 | -4.6% (inactive)
64 | O=C(/C=C/[C@H]1O[C@@H](n2cnc3c(NC(=O)c4ccccc4)ncnc32)[C@H](O)[C@@H]1O)NCc1ccccc1 | -2.88% (inactive)
65 | Cc1ccc(C(=O)NCC(=O)NCc2cc(=O)n(C)c(=O)n2C)cc1 | -9.92% (inactive)
66 | CC(C)NC(=O)NCCCCCCS(C)=O (stereo not drawn) | -12% (inactive)
67 | Cc1ccc(C(=O)Nc2ncccc2C)cc1S(=O)(=O)N1CCOCC1 | -9.39% (inactive)
68 | C=CCSc1nsc(NC(=O)Nc2cccc(C(C)=O)c2)n1 | 38.7% (active)
69 | COc1ccc(-c2[nH][nH]c(=O)c2NC(=O)c2ccc([N+](=O)[O-])cc2)cc1 | -25% (inactive)
70 | CC(C)C1CC2=C(C(=O)OC(C)(C)O2)C(c2ccc(F)cc2)O1 (stereo not drawn) | -37.3% (inactive)
71 | O=C(CN1CCCCCC1)Nc1ccc(S(=O)(=O)N2CCCCC2)cc1 | 33.1% (active)
72 | COc1cc(OC)cc(C(=O)NC(=S)N2CCN(c3ccc(C(F)(F)F)cc3[N+](=O)[O-])CC2)c1 | -3.37% (inactive)

Row | SMILES | inhibition
73 | CCOC(=O)c1[nH]c2ccc(OC)cc2c1NC(=O)N1CCOCC1 | -21.5% (inactive)
74 | Cc1ccccc1OCC(=O)Nc1ccc(N2CCN(C(=O)C(C)C)CC2)c(Cl)c1 | 34.5% (active)
75 | COc1ccc(NC(C(=O)Nc2cccc(C(C)=O)c2)c2ccccc2)cc1 (stereo not drawn) | -3.24% (inactive)
76 | O=C(Nc1cccc(Cl)c1)c1cc([N+](=O)[O-])ccc1N1CCN(CCO)CC1 | -7.1% (inactive)
77 | COc1ccc(CN2C3CCCC2CC(NC(=O)c2cccc(F)c2)C3)cc1 (stereo not drawn) | 32.6% (active)
78 | CC(=O)N1CCCc2cc(S(=O)(=O)CCC(=O)N3CCN(c4ccccc4)CC3)ccc21 | -7.27% (inactive)
79 | CCn1ccnc1CN(C)C(=O)c1ccc2nc(Cc3ccc(OC)cc3)oc2c1 | 56.1% (active)
80 | COc1cccc(NC(=O)CN(C)C(=O)CSCc2nc3scc(-c4cccs4)c3c(=O)[nH]2)c1 | -1.71% (inactive)
81 | N=c1c2c3c(sc2nc2n1CCCCC2)CCCC3 | 89.3% (active)
82 | O=S(=O)(Nc1ccc(Oc2ncccn2)c(Cl)c1)c1ccc(F)cc1 | -16.8% (inactive)
83 | CCN(CC(=O)Nc1c(F)cccc1F)C(=O)Cc1cccs1 | -16.3% (inactive)
84 | CC(=O)c1ccc(S(=O)(=O)Nc2ccc(C(=O)NCC(c3ccccc3)N(C)C)cc2)cc1 (stereo not drawn) | 16.4% (inactive)
85 | O=C(CN1CCN(c2ccc(F)cc2)CC1)Nc1cccc(C(F)(F)F)c1 | -30.1% (inactive)
86 | O=C(NNC(=O)c1ccc(-c2ccccc2)cc1)Nc1ccccc1 | -2.91% (inactive)
87 | CC(=O)NC(c1cccs1)c1cc(Br)c2cccnc2c1O (stereo not drawn) | -13.2% (inactive)
88 | Cc1ccc(Cl)c(OCC(=O)NN2CCN(C)CC2)c1 | -16.2% (inactive)
89 | O=C(c1ccco1)N1CCN(CCOc2ccccc2)CC1 | -9.86% (inactive)
90 | COC(=O)CCSc1nccn1Cc1ccccc1 | -11.6% (inactive)
91 | COc1ccccc1CNC(=O)Cn1c(=O)oc2cc(Cl)ccc21 | -12.3% (inactive)
92 | Cc1ccc2nc(NC(=O)CSc3nc(=O)n(CCCN(C)C)c4c3CCC4)sc2c1 | 8.16% (inactive)
93 | COc1cccc(C=CC(=O)C=CC=Cc2ccccc2)c1 | -3.17% (inactive)
